{"source": "patent US20150152398", "about": "“Endoribonuclease and Methods of Use Thereof” (The Regents of the University of California, published 2015)", "data": [{"target": "T1, TtCas6A (TTHA0078, Cas6) (Thermus thermophilus HB8)", "T1 chain": "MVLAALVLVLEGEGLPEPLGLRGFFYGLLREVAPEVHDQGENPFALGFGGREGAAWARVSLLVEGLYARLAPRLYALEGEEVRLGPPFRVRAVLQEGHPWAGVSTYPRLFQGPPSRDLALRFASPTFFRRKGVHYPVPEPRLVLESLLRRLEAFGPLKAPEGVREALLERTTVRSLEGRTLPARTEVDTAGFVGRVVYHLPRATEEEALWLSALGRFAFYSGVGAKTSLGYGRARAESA", "test": "EMSA; Kd in FIG. 24C only", "details": "chain copies: 2 stated (dimer in solution); hairpin; ssRNA; [17,28]", "source_text": "(§1) FIG. 22 illustrates that TtCas6A and TtCas6B both cleave repeats R1 and R3 and retain their cleaved products. (A) Sequences and predicted secondary structures of T. thermophilus CRISPR repeats. Sites of cleavage are indicated with blue arrows. TtCas6e (TTHB192) cleaves repeat R2, while TtCas6A (TTHA0078) and TtCas6B (TTHB231) both cleave repeats R1 and R3. (B) Cleavage product binding affinities of TtCas6A and TtCas6B enzymes. Maltose binding protein (MBP)-fused TtCas6A or TtCas6B were bound to in 5′-radiolabelled, vitro transcribed R1 and R3 RNAs. Bound and unbound fractions were resolved by electrophoresis on a native polyacrylamide gel and visualized by phosphorimaging. The data for these and all subsequent binding assays were fit with standard binding isotherms (solid line). Error bars on each data point denote standard error of the mean (SEM) from three independent experiments. (C) Experiments to confirm single turnover. RNA cleavage assays were carried out at indicated protein:RNA ratios. RNA cleavage was monitored using denaturing polyacrylamide gel electrophoresis. The data from these and all subsequent endoribonuclease activity assays were fit with single exponential curves to yield first-order rate constants. (Top to bottom: FIG. 22A, SEQ ID NOs: 1, 2, 55).\n(§2) To test the importance of the stem sequence for substrate RNA recognition by TtCas6A, a series of EMSAs was performed using R1 repeat-derived RNAs that carried single base pair substitutions (C-G→A-U). All mutant RNAs contained the complete 5′ segment and additional two nucleotides downstream of the cleavage site. Compared to the wild-type RNA, substitution of any of the four C-G base pairs in the stem led to about five-fold decrease in affinity (FIG. 24C). This is consistent with the observation that the lower three C-G base pairs are specifically read out by Arg129. The binding defect observed upon mutation of the closing (uppermost) base pair could be due to loss of stability of the stem-loop structure, which is determined by the closing base-pair (Serra et al, 1993). […]", "values": [{"sequence": "GUUGCAAGGGAUUGAGACCCGUAAGGGUAU", "binding signal": "~5 fold lower affinity than wild-type RNA"}]}, {"target": "T1, TtCas6A (TTHA0078, Cas6)", "test": "EMSA; Kd in FIG. 24C only", "details": "chain copies: 2 stated (dimer in solution); hairpin; ssRNA; [18,27]", "source_text": "as §1, §2", "values": [{"sequence": "GUUGCAAGGGAUUGAGCACCGUAAGGUGAU", "binding signal": "~5 fold lower affinity than wild-type RNA"}]}, {"target": "T1, TtCas6A (TTHA0078, Cas6)", "test": "EMSA; Kd in FIG. 24C only", "details": "chain copies: 2 stated (dimer in solution); hairpin; ssRNA; [19,26]", "source_text": "as §1, §2", "values": [{"sequence": "GUUGCAAGGGAUUGAGCCACGUAAGUGGAU", "binding signal": "~5 fold lower affinity than wild-type RNA"}]}]}
